Screens deposited in PubChem BioAssay by National Center for Advancing Translational Sciences (NCATS).
Rows were chosen to be rich in hits. Some 8.1% of all compounds tested hit in one or more screens of this group.
PINK1 expr mod – modulators of PINK1 expression | PINK1 immunofluorescence, high-content cytometry, 24 h | Potency, µM (highest dose often 76.6 µM), without a hit: at the highest dose activation (PINK1 increase), hits mostly activators | 410,000 compounds, 0.2% hits; active = well fitted activation curve with a large enough effect; inconclusive = small, poorly fitted or top-dose-only effect; cell line not stated here; note: % of control where 0% means no effect; nearly all actives have a fitted effect of over 65% in size
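Fluorescence from anti-PINK1 antibody, together with nuclear and cell stains, was scanned on a laser-scanning cytometer. Before staining, stable-line cells were incubated 24 hours with compounds at 5 concentrations; primary antibody 12 h at 10 degrees C.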
RORg inh – ROR gamma (mouse) transcription inhibition; Potency, µM (doses to about 53.6 µM), for the others: at the top dose activity change, negative = inhibition, actives largely listed as inhibitors; 310,000 compounds, 5.4% hits; P51450; Drosophila S2 Gal4-RORgamma UAS-luciferase reporter, 20 h; note: % is set by controls: 0 for no effect and ±100 for the full control effect; nearly all actives have a fitted effect of over 60% in size
Target sequence (P51450 whole entry, looked up, the tested form may be a part): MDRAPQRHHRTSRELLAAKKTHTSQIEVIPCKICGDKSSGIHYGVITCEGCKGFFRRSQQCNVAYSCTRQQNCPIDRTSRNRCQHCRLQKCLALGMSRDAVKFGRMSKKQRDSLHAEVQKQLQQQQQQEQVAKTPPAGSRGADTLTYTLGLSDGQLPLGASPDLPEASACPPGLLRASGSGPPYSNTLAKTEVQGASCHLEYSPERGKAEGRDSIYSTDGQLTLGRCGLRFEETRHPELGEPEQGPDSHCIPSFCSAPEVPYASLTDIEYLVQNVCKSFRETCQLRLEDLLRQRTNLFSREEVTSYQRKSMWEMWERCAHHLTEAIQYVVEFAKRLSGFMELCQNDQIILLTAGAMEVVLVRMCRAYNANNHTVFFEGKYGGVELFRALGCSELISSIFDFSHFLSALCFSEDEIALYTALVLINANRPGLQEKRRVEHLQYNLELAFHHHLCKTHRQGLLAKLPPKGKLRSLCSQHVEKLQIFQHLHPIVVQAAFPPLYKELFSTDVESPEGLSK
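Luciferase reporter read in Schneider cells carrying Gal4-RORγ (mouse) and UAS-Photinus luciferase; cells given compound 1 h before 700 uM copper sulfate induction, then incubated 20 h at ambient temperature.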
VP16 counter – counter-screen for ROR gamma inhibitors: Gal4-VP16 reporter; Drosophila S2 Gal4-VP16 UAS-luciferase, luminescence, 20 h; Potency, µM (highest dose often 53.6 µM), for inactives: top-dose activity, negative = inhibition, most hits filed as inhibitors; 310,000 compounds, 3.5% hits;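 note: Gal4-VP16 expression switched on by copper sulfate through the metallothionein promoter; % is set by controls: 0 for no effect and ±100 for the full control effect; nearly all actives have a fitted effect of over 50% in size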
Epigenetic derep – derepresses silenced GFP reporter in murine cells; murine LDR cells, GFP reporter derepression, 30 h; Potency, µM (highest dose often 53.9 µM), without a hit: at the highest dose GFP activation, actives largely listed as activators; 280,000 compounds, 0.2% hits; note: % of control where 0% means no effect; nearly all actives have a fitted effect of over 60% in size
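Readout is the number of GFP-expressing murine LDR cells, counted by cytometry following washing. Cells were treated with compound for 30 h at 37 C; the stably integrated CMV-GFP locus is normally silent.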
ClpP mod – qHTS Assay for Activators of ClpP; ATP-dependent Clp protease proteolytic subunit (Bacillus subtilis (strain 168)), P80244; 340,000 compounds, 1.9% hits; AID 651965, 2013; purified B. subtilis ClpP, FRET peptide cleavage, 20 min; Potency, µM (titrated, usually from 57.5 µM), for inactives: at the highest dose activity change, negative = active; active = well fitted falling curve with a large enough effect; inconclusive = small, poorly fitted or top-dose-only effect; inactive = no such curve, though single readings can be large or run the other way; note: the source files actives as falling curves though it sought activators and does not explain the sign; nearly all actives have a fitted effect of over 65% in size
Target sequence (P80244 whole entry, looked up): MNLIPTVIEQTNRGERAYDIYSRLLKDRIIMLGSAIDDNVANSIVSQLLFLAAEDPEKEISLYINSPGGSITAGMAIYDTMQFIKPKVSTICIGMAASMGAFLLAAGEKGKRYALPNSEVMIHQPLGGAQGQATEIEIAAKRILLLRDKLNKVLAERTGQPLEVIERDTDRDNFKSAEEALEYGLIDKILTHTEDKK
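Purified B. subtilis ClpP, 10 microg/mL final in Tris/HCl pH8 with KCl, BSA, glycerol and Tween-20, cleaved an Abz/nitrotyrosine-quenched decapeptide. Fluorescence (ex 320, em 430) was read at 0 and 20 min at room temperature. Delta was normalized to 5.8 microM ADEP and DMSO/no-enzyme controls.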
Sfp inh – Sfp phosphopantetheinyl transferase inhibition; Q9F4F7; Biochemical Sfp PPTase activity, qHTS; Potency, µM, inactives show largest response in the series, negative = inhibition, usual class: inhibitors; 310,000 compounds, 3.5% hits; AID 1490;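 note: the enzyme is Sfp with the accession as filed and its product quenches rhodamine fluorescence; 0% = enzyme reaction without inhibitor and -100% = no enzyme wells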
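Fluorescence-quenching assay: 15 nM Sfp-PPTase preincubated 15 min at room temperature with compound, then 5 uM rhodamine-CoA and 12.5 uM BHQ-2-labelled YbbR peptide added. Fluorescence (ex 525/em 598 nm) read at start and after 30 min; difference gives rate.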
An asterisk follows results filed as active; ? = inconclusive; . = not tested or not shown; [ ] = another dose, or the depositor's remark. Unless noted, calls come from the whole dose curve; as a rule, active = well fitted curve in the direction sought with a large enough effect; inconclusive = small, poorly fitted or top-dose-only effect, or another doubt; inactive = no such curve, though single readings can be large; an effect the other way counts as inactive or inconclusive. Potency is the fitted concentration of half-maximal effect.

SMILES	PINK1 expr mod	RORg inh	VP16 counter	Epigenetic derep	ClpP mod	Sfp inh
COc1ccc(C2=CC(c3cc(OC)c(OC)c(OC)c3)NC(=S)N2)cc1 (centres undefined)	11%	13µM*	?	0%	-6%	14%
O=[N+]([O-])c1ccc(C=NNC(=S)NN=Cc2ccc([N+](=O)[O-])cc2)cc1	1%	.	.	.	.	.
COc1ccc(C(=O)NC(=S)NNC(=O)c2ccc(C)cc2)cc1	-4%	.	.	.	0%	.
COc1ccc(Cn2ccc3nc(C)c(C(=O)Nc4ccc(OC)cc4OC)cc3c2=O)cc1	2%	.	.	3%	6%	.
CCOc1ccc(N2CC(NC(=O)c3ccco3)CC2=O)cc1 (centres undefined)	1%	.	.	2%	0%	.
CC(/C=C/c1cccc([N+](=O)[O-])c1)=N/NC(=O)c1cccnc1	-1%	3.2µM*	5µM*	-1%	1%	28%
Cc1cc(C)n2nc(SCC(=O)N3CCN(c4ccccc4)CC3)nc2n1	-2%	.	.	.	32µM*	.
O=c1cc(-c2ccc([N+](=O)[O-])cc2)nc2cc(-c3ccc(F)cc3)[nH]n12	0%	-36%[10 µM]	-19%	0%	1%	45µM*
CCOc1ccc(S(=O)(=O)Nc2ccc3c(c2)n(C)c(=O)n3C)cc1	2%	?	0.1µM*	.	.	7%
O=C(NNc1nc2ccccc2s1)Nc1ccccc1	-2%	?	-27%	0%	-7%	3%
CCOCCCn1c(=S)[nH]c2cc(C(=O)N3CCN(c4ccccc4)CC3)ccc2c1=O	4%	13µM*	?	.	1%	5%
CCOC(=O)N1CCN(C(=S)NC(=O)c2cccc(OC)c2)CC1	0%	.	.	.	-24%	.
Cc1ccc2nc(Cl)c3cc(C(=O)N(CCN(C)C)Cc4ccco4)sc3c2c1	-7%	-32%	-13%	2%	25µM*	-10%
O=S(=O)(c1ccc2c(c1)CCC2)N1CCNCC1	2%	.	.	.	28µM*	.
O=c1c2c(nc3cc(-c4ccccc4)[nH]n13)CCC2	3%	-36%	-7%	0%	11µM*	-5%
Cc1c(C(=O)NCc2ccc3c(c2)OCO3)cnn1-c1ncc2c(n1)-c1ccccc1CC2	1%	.	.	.	.	.
O=C(Cn1ncc2c(=O)oc3ccccc3c21)NCc1ccc(Cl)cc1	1%	.	.	-2%	-3%	.
O=C(NC(c1cccnc1)C(F)(F)F)c1cc(COc2ccc3c(c2)CCCC3)on1 (centres undefined)	15%	?	7.1µM*	.	-1%	2%
CCOc1ccc(-c2cn3c(n2)sc2cc(C(=O)NCCc4ccc(OC)c(OC)c4)ccc23)cc1	0%	.	.	5%	35µM*	.
COc1cc(-c2nc(Cn3nnc(C(=O)Nc4cc(C)cc(C)c4)c3C)c(C)o2)cc(OC)c1OC	8%	.	.	-1%	-11%	.
Cc1cc2cc(CNC(=S)Nc3ccc(OC(F)(F)F)cc3)ccc2[nH]1	7%	18µM*	?	1%	1%	25%
COc1ccccc1C(=O)Nc1nnc(SCc2cc(=O)c3ccccc3[nH]2)s1	15%	.	.	-4%	0%	.
O=C1C(Cl)=C(N2CCCC2)C(=O)N1c1ccc(F)cc1	0%	30%	24%	.	25µM*	4%
CCN(CC)C(=O)c1c(-c2ccccc2)c(-c2ccccc2)nn(C)c1=O	-1%	.	.	-3%	-4%	.
O=C(Cc1cnn(-c2ccccc2)c1)c1ccc(O)c(O)c1O	1%	31%	11%	-3%	-3%	32µM*
SMILES	PINK1 expr mod	RORg inh	VP16 counter	Epigenetic derep	ClpP mod	Sfp inh
COc1ccc(C(NC(=O)C(C)C)c2ccc3cccnc3c2O)cc1 (centres undefined)	1%	2.2µM*	6.3µM*	3.5µM*	.	8%
Cc1c(C(=O)OCC2CCCCC2)[nH]c2c1C(=O)CC(c1ccccc1Cl)C2 (centres undefined)	8%	.	.	4%	1%	.
CC(=O)N(O)C/C=C/c1cccc(Oc2ccccc2)c1	.	?	3%	.	.	-2%
CCN(c1ccccc1)S(=O)(=O)c1nnc(NC(=O)C(C)Oc2ccccc2)s1 (centres undefined)	-1%	.	.	1%	0%	.
CCCSCCCNC(=O)C1CCN(c2nn3cc(-c4ccc(F)cc4)nc3s2)CC1	0%	.	.	-1%	-1%	.
NC(=O)c1c(NC(=O)c2ccco2)sc2c1CCC2	-5%[38.3 µM]	?	5%	1%	42%	-8%
CCN(CC)C(=O)c1sc2c(c1C)c(=O)n(-c1ccc(Cl)c(Cl)c1)c(=O)n2CC(=O)Nc1cccc(OC)c1	0%	.	.	0%	-2%	.
Cc1ccc2cc(C(c3nnnn3C3CCCC3)N(Cc3cccnc3)Cc3ccco3)c(=O)[nH]c2c1 (centres undefined)	.	-23%	1%	0%	-1%	10µM*
CC(=O)Oc1ccc(N2C(=O)CCC2=O)cc1	0%	-1%	-3%	0%	0%	8%
COc1ccc(/C=C2/C(=O)ON=C2c2ccccc2)cc1OC	0%	1%	?	8%	-1%	35µM*
CCOc1ccc(C(=O)NNC2CC(=O)N(Cc3ccc(Cl)cc3)C2=O)cc1OC (centres undefined)	0%	3.2µM*	1.3µM*	0%	0%	6%
Cc1nn(-c2ccccc2)c2c1N(CC(=O)N1CCN(c3ccccc3F)CC1)C(=O)CS2	1%	.	.	3%	-1%	.
Cc1cc(Cl)ccc1NC(=S)NC(C)(C)C	3%	2µM*	16µM*	1%	2%	-2%
COc1ccc(/C=C2\CCCC(C(=O)C(F)(F)F)=C2O)cc1OC	.	-1%	-6%	14%	.	-13%
O=C(NC(=S)N1CCOCC1)c1ccccc1Cl	0%	2.8µM*	?	.	0%	-20%
CC(=O)c1ccc(NC(=S)NCCc2ccc(S(N)(=O)=O)cc2)cc1	4%	?	-12%	-2%	0%	12%
CC(C)n1c(=S)[nH]c2cc(Cl)ccc21	1%	?	20µM*	0%	-3%	79µM*
Cc1cccc(C)c1OCC(=O)OC/C(O)=C(\C#N)c1nc2ccccc2[nH]1	24%	10µM*	18µM*	0%	-9%	24%
Cc1ccc(S(=O)(=O)N2CCN(c3nc(C(N)=O)nc4ccccc34)CC2)cc1	0%	.	.	.	-2%	.
